# Screening data as filed in PubChem.
# hgDAF-12 ag – H. glycines DAF-12 receptor agonists, primary screen, cell-based, luminescence, HEK293, GAL4 fusion, UAS-luciferase | Nuclear hormone receptor DAF-12 (Heterodera glycines), GAL4 fusion | HEK293 GAL4-hgDAF12 UAS-luciferase reporter, agonist luminescence; normalized to butyrate control | activation, % at 6.8 µM | 370,000 compounds, 1.8% hits | AID 687014, 2013;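 active = activation above a cutoff set at the mean of all screened compounds plus 3 SD, cut at about 10% in these data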;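 note: 0% = DMSO wells and 100% = sodium butyrate wells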
# hcDAF-12 act – H. contortus DAF-12 nuclear receptor activators, primary screen, cell-based, luminescence, HEK293, lit1-tk-luc reporter. HEK293 hcDAF-12 lit1-tk-luc reporter; 0% DMSO, 100% Δ7-dafachronic acid. activation, % at 6.8 µM. 370,000 compounds, 1.4% hits;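 active = activation above the mean of all tested compounds plus 3 SD, cut at about 5.5% in these data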;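 note: 100% = response to 3 µM Δ7-dafachronic acid high control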
# SMARCA2 act – SMARCA2 (BRM) function activators, primary screen, cell-based, luminescence, high throughput. MG213 cells, MMTV-luciferase reporter, dexamethasone, overnight. activation, % at 9.1 µM. 370,000 compounds, 1% hits; in the data active = activation above about 7.8%;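 note: 0% = vehicle wells and 100% = reference activator wells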
# ssDAF12 agonist – S. stercoralis DAF-12 nuclear receptor activators, primary screen, cell-based, luminescence, HEK293, GRIP1 co-expression, lit1-tk-luc | Nuclear hormone receptor DAF-12 (Strongyloides stercoralis) | HEK293 ssDAF-12/GRIP1 lit1-tk-luc reporter; % of 3 µM dafachronic acid response | activation, % at 6.8 µM | 370,000 compounds, 1% hits;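 active = activation above the mean over all tested compounds plus 3 SD, cut at about 0.9% in these data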;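 note: 0% = DMSO-only wells and 100% = 3 µM delta7-dafachronic acid wells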
# DAX1 inh-1 – DAX1 (NR0B1) inhibitors on StAR promoter, primary screen, cell-based, luminescence, SF-1 (NR5A1), full-length DAX-1. HEK293T StAR-luciferase reporter, SF-1/DAX-1 repression relief. inhibition, % at 6.8 µM. 370,000 compounds, 1.1% hits;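 active = inhibition above the mean over all tested compounds plus 3 SD, cut at about 3.6% in these data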;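 note: 0% = DAX-1 cells with DMSO and 100% = cells lacking DAX-1 with DMSO; higher inhibition means more luminescence from relief of DAX-1 repression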
# DAX1 inh-2 – DAX1 (NR0B1) inhibitors, primary screen, cell-based, HEK293, Gal4-DAX1, luciferase luminescence; AID 504766, 2011; HEK293 Gal4-DAX1 luciferase reporter; inhibition, % at 6.75 µM; Nuclear receptor subfamily 0 group B member 1 (Homo sapiens), P51843; 340,000 compounds, 0.99% hits;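 active = inhibition above the mean over all tested compounds plus 3 SD, cut at about 4.2% in these data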;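 note: 0% = DAX1-transfected cells with DMSO and 100% = empty-vector control cells with DMSO; inhibition shows as a rise in luminescence from relieved DAX1 repression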
# Target sequence (P51843 207-470 limits assumed): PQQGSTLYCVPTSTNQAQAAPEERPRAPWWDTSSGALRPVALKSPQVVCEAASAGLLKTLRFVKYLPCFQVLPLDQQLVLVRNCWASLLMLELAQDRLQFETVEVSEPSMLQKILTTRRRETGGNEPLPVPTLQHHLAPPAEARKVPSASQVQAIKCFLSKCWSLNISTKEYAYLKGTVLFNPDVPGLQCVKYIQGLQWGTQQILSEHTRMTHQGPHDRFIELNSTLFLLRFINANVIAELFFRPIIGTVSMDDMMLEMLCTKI
# DAX1 inh confirm – DAX1 (NR0B1) inhibitors relieving SF-1 repression, confirmation, cell-based, luminescence, HEK293T, full-length DAX-1, SF-1 activated StAR promoter; shares compounds with DAX1 inh-1; inhibition, % at 6.8 µM; 2,400 compounds, 87% hits; HEK293T StAR-promoter luciferase reporter, SF-1/DAX-1 repression;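 active = inhibition above the average of every tested compound plus 3 SD, cut at about 3.8% in these data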;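 note: 0% = DAX-1 cells with DMSO and 100% = no DAX-1 control cells with DMSO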
# SF1 mutant ctr – StAR reporter signal changes without DAX1, counter-screen for DAX1 inhibitor project, cell-based, luminescence, AF-2 mutant SF-1, transactivation | AID 652136, 2013 | HEK293 StAR-luciferase, SF-1 AF2 mutant | 2,400 compounds, 78% hits | shares compounds with DAX1 inh-1 | inhibition, % at 6.8 µM;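 active = inhibition above the mean of all tested compounds plus 3 SD, cut at about 3% in these data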;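 note: 0% = DAX-1 transfected cells with DMSO and 100% = cells without DAX-1 with DMSO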
# Numbers without * were called inactive; · = no result given. An excerpt weighted towards active compounds, which were near 4.8% of everything screened.
SMILES,hgDAF-12 ag,hcDAF-12 act,SMARCA2 act,ssDAF12 agonist,DAX1 inh-1,DAX1 inh-2,DAX1 inh confirm,SF1 mutant ctr
C/C(=N\NC(=O)c1ccco1)c1ccc(NC(=O)C(F)(F)F)cc1,9,5,3,-1,7.2*,2,2,1
O=c1c2cc(Cl)ccc2nc(-c2ccccc2)n1O,2,-1,5,-1,0,0,·,·
COc1ccc(F)cc1-c1cc(C(C)=O)c2n(c1=O)CCC2,1,-1,-2,-1,0,·,·,·
Cc1c(C(=O)NCCCN2CCCCC2)oc2ccc3c(c12)C(O)CC1(CCCCC1)O3 (configuration not stated),0,-1,0,-1,5.7*,0,1,-1
O=C(CSc1nc2ccccc2nc1N1CCCCC1)N1CCN(S(=O)(=O)c2cc(Cl)ccc2Cl)CC1,7,-1,-3,-2,-1,·,·,·
CC1(c2nnnn2Cc2ccccc2)CCCCC(=O)N1Cc1cccs1 (configuration not stated),4,1,0,-1,0,·,·,·
O=S1(=O)c2ccc(Br)cc2OC[C@@H](c2ccccc2)N1Cc1cn(CCC2OCCO2)nn1,0,-2,-5,-1,-2,·,·,·
Cc1ccc2oc(C(=O)NCCCN3CCOCC3)c(C)c2c1,11*,5,5,0,6.6*,3,8.9*,7.6*
COc1ccc(C(CNC(=O)c2oc3ccc(OC)cc3c2C)N2CCCC2)cc1 (configuration not stated),2,0,0,-1,5.0*,0,6.1*,4.2*
COc1cc(Cl)ccc1OCc1cc(C(=O)N2C[C@H]3CC[C@H]2C3)no1,8,2,6,0,5.5*,3,4.7*,4.0*
O=C(CSc1nnc(-c2cccc(Cl)c2)n1Cc1ccco1)c1ccc(F)cc1,-2,-3,1,-1,-1,·,·,·
Fc1cccc(Cc2c(-c3ccccc3)nc3ccc(Cl)cn23)c1,3,1,-1,-1,4.6*,·,0,0
COc1ccc(/C(C)=N/NC(=O)Cc2cc(=O)[nH][nH]2)cc1OC,-1,-1,-1,-1,0,·,·,·
Cc1cc(C(=O)CSc2nnc(N)s2)c(C)n1C1CC1,4,0,3,0,5.6*,1,4.1*,3
COC(=O)[C@]12C[C@H](CC(=O)NCCC(C)C)C(=O)N(CCC3=CCCCC3)C1=C[C@H](C(C)C)O[C@@H]2C1CC1,-2,0,-3,-1,0,·,·,·
Cc1nnc(NC(=O)c2ccc3ccccc3c2)s1,7,2,2,0,5.4*,1,10*,5.4*
CCCCN(C)CCNC(=O)CN1C(=O)CSc2ccc(S(=O)(=O)N3CCCC3)cc21,2,0,1,-1,7.2*,1,3,1
CCNc1nc(NCC)n2c(SCC(=O)Nc3ccccc3F)nnc2n1,-4,-2,-2,-1,4.5*,1,1,1
COC(=O)[C@@]12CCCCC=C1N(CCc1ccc(Cl)cc1)C(=O)[C@H]2CC(=O)NCC1CCCCC1,0,-4,-2,0,-1,·,·,·
N#CCC(=O)N/N=C\c1cccc(OC/C=C/c2ccccc2)c1,11*,2,5,0,13*,-2,14*,6.9*
CC(C)(C)NC(=O)C(c1ccc(-c2ccccc2)cc1)n1c(=O)c(-c2cc3ccccc3[nH]2)nc2ccccc21 (configuration not stated),5,5,5,1.4*,4.9*,·,4.4*,4.6*
O=C(CSc1cccc[n+]1[O-])c1ccccc1Br,2,-1,3,-1,2,0,·,·
COCCOC(=O)CSc1ncccc1-c1nc2cc(C)c(C)cc2[nH]1,9,4,1,1,2,-1,·,·
S=C(Nc1nc2c(s1)CCCC2)NC1CC1,10,3,1,0,5.3*,1,6.4*,4.3*
COC(=O)c1ccccc1NN=Nc1ccccc1[N+](=O)[O-],0,4,-2,-1,-1,0,·,·
SMILES,hgDAF-12 ag,hcDAF-12 act,SMARCA2 act,ssDAF12 agonist,DAX1 inh-1,DAX1 inh-2,DAX1 inh confirm,SF1 mutant ctr
CCC(=O)C1CCCN(C(=O)CCc2nnc(-c3ccc(C(C)=O)s3)o2)C1 (configuration not stated),9,6.0*,4,0,5.3*,2,6.8*,4.8*
COc1ccc(OCc2cc(C(=O)N(C)C3CCOC3)no2)c(Cl)c1 (configuration not stated),-2,-1,6,-1,-1,1,·,·
CCOC(=O)N1CCC(NC(=O)c2ccc3c(c2)N=C(C)c2c(C)ccc(C)c2S3)CC1,-1,-2,-1,-1,9.0*,0,15*,-6
N#Cc1ccc(NC(=O)OC2CC3CC2[C@H]2CCCCN2C3)cc1 (some centres not stated),-2,-2,-2,0,1,·,·,·
COc1cc2cc(C(=O)NC(C)c3cccc4ccccc34)c(N)nc2cc1OC (configuration not stated),2,-3,-7,-1,5.1*,·,2,-1
Brc1ccccc1-c1nc2c3ccccc3ncn2n1,11*,6.0*,1,0,4.6*,2,9.0*,6.4*
CCN(CC)C(=O)CN1C(=O)C2CCCCN2C(=O)c2ccccc21 (configuration not stated),3,-3,-5,-1,0,·,·,·
c1ccc2nc(NN=C3CCCCC3)ccc2c1,10,6.7*,0,1.8*,4.5*,3,7.4*,3.1*
